# Shown are actives, neighbours in structure and some others; about 11% of the full set was active somewhere.
# INS promoter inh = TRM-6 insulin promoter activity inhibition; TRM-6 cells (human fetal islet line), insulin promoter-eGFP reporter, imaging; reporter expression induced with tamoxifen; AID 1273; 130,000 tested, 0.9% active; inhibition, % at 2 µM;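 active = inhibition above the mean plus 3 SD, with well images judged a real hit on visual review, cut at about 60% in these data, passing the limit was not always enough; inconclusive = inhibition over the cutoff but images rejected on review; inactive = inhibition not above the cutoff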
# Lmaj promast = inhibitors of Leishmania major promastigote growth; Leishmania major promastigotes, resazurin fluorescence viability; inhibition, % at 10 µM; 200,000 tested, 9% active; AID 1063; in the data active = inhibition above about 50%;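 note: promastigotes grown with compound for 44 hours at 28 °C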
# WT yeast gro inh = growth inhibition of WT yeast, mitochondrial fusion screen; 190,000 tested, 2.1% active; mitochondrial fusion phenotypic screen, WT strain; inhibition, % at 10 µM; AID 1362; in the data active = inhibition above about 58%; tested in S. cerevisiae
# Insulin prom up = MIN6 insulin promoter up-regulation; MIN6 insulin promoter-GFP reporter, high-content imaging; hits give high values; z-score at 5 µM; 190,000 tested, 0.3% active;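 active = z-score above 3 at 5 µM with at least 500 cells counted in the well; inconclusive = wells under 500 cells, flagged as cytotoxic or low count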
# Autophagy HCS = autophagy modulation, high-content screen; MEF GFP-LC3 puncta imaging; test concentration mostly 10 µM; calls only at 10 µM (by protocol); 190,000 tested, 0.98% active;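 active = percentage of spot-positive cells more than 3 SD above its plate mean, without a fluorescence outlier flag or 80% toxicity; inconclusive = no clear call, values can overlap the other calls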;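 note: spot-positive cell cutoff set from DMSO-treated cells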
# * = called active by the depositor; i = inactive; ? = inconclusive; / = not tested or not shown; + = active, no number.
SMILES,INS promoter inh,Lmaj promast,WT yeast gro inh,Insulin prom up,Autophagy HCS
COc1ccc(OCCC(=O)N2CCCCC2)cc1,45,0,88*,0.58,i
O=C(c1ccc(SCc2ccco2)c([N+](=O)[O-])c1)N1CCOCC1,/,-1,15,0.03,i
CCN(CC)c1nc2ccccc2[nH]c1=O,/,/,/,0.32,/
O=C(NN=C(Cc1ccccc1)Cc1ccccc1)c1ccccc1F,/,64*,-20,0.45,i
CC(C)c1ccc(NC(=O)c2ccc(NS(C)(=O)=O)cc2)cc1,/,-3,12,-0.47,+
CC(=O)OCCN(Cc1ccccc1)Cc1ccc2c(c1)OCO2,3,-2,48,-0.72,i
Cc1cccc2cc(CN(Cc3ccco3)C(c3nnnn3CCc3ccccc3)C(C)C)c(=O)[nH]c12 (configuration not stated),-29,87*,25,-1,i
CCC1CCCCN1C/C=C/c1ccccc1[N+](=O)[O-] (configuration not stated),/,90*,14,0.79,i
Cc1coc(=N)n1CC(=O)c1ccc(Cl)cc1,/,2,7,0.31,i
CC1=CC(C)(C)N2C(=O)C3(N=C(N)NC(Nc4ccccc4)=N3)c3cc(C)cc1c32 (configuration not stated),-481,96*,8,-0.13,i
Oc1ccc2ccccc2c1N=Nc1ccccn1,43,100*,11,-8.6,i
CCn1c(SCC(=O)NC2CCS(=O)(=O)C2)nnc1-c1ccccc1 (configuration not stated),38,-2,11,-0.24,i
CCOC(=O)c1cc2sccc2n1CC(=O)N1CCCc2ccccc21,-9,92*,-10,0.24,i
CC(=O)N1CC[n+]2c(-c3ccc(Cl)cc3)csc21,14,-6,30,-0.39,+
N#CCC1c2ccccc2CCN1C(=O)Nc1cccc(Cl)c1 (configuration not stated),-22,63*,13,0.28,i
CCCSC1=C(C#N)C2(CCCCC2)C(C#N)=C(N)N1,-43,43,7,/,i
CC(=O)C1=C(O)CC(c2ccccc2)CC1=NCCc1c(C)[nH]c2ccc(C)cc12 (configuration not stated),5,-3,-4,0.13,i
Cc1cccc(N2CCN(C(=O)CSc3ccsc3[N+](=O)[O-])CC2C)c1 (configuration not stated),-24,64*,18,0.17,i
CCC(=O)NC1(Cc2ccc(O)cc2)CCCCC1,35,-2,1,0.24,i
Cc1cc(Cl)n2c(nc3ccccc32)c1C#N,-167,100*,10,?,i
COCCNC(=S)NN=C1CCCCC1,/,-4,-9,1.9,i
CC1CCC(C(C)C)C(OCC(O)CN2CCCC(C)C2)C1 (configuration not stated),-108,92*,19,0.37,i
CCOC(=O)C[N+](C)(C)CCOC1CC2CCC1(C)C2(C)C (configuration not stated),/,-6,2,-1.6,i
Cc1cnc(C(=O)Nc2ccccc2-c2nnn(CC(=O)NC3CCCC3)n2)cn1,23,0,1,-0.12,+
Cn1c(N)c(N2CCN(c3ccccc3)CC2)c(=O)[nH]c1=O,/,-7,-7,0.49,i
SMILES,INS promoter inh,Lmaj promast,WT yeast gro inh,Insulin prom up,Autophagy HCS
COc1ccccc1C1CC(=O)Nc2cc3c(cc21)OCCO3 (configuration not stated),-4,12,17,-1,+
CC1CCc2ccc(F)cc2N1S(=O)(=O)c1cccs1 (configuration not stated),69,96*,6,0.38,i
Cc1cc(C(=O)COC(=O)c2ccc[nH]c2=O)c(C)n1-c1ccccc1,43,71*,14,0.01,i
COc1ccc(-n2nc(C(=O)NCC(=O)NCC3CCCO3)c3ccccc3c2=O)cc1Cl (configuration not stated),-7,-6,-3,-0.41,i
Cc1nnc(NC(=O)c2sc3nc(-c4cccs4)cc(C(F)(F)F)c3c2N)s1,-107,-3,70*,/,+
CCN(CC)S(=O)(=O)c1cccc(NC(=O)/C=C/c2ccc([N+](=O)[O-])cc2)c1,/,-2,1,0.87,i
CC1CN(CCCCOc2ccc(C(C)C)cc2)CC(C)O1 (configuration not stated),10,91*,24,/,i
Cc1ccc(C)c(N2CCN(C(=O)Cc3cn(C)c4ccccc34)CC2)c1,-19,6,63*,-0.81,i
Cc1ccc(/C=C(\C#N)c2nc3ccccc3[nH]2)s1,96*,23,17,-0.92,i
CCOc1ccc(C(=O)NC2=NCCS2)cc1,83*,-2,8,-0.54,i
CCOc1ccc(C2Nc3cccc4cccc(c34)N2)cc1OC,7,69*,3,0.68,i
O=C(CN1CCN(CCN2C(=O)c3cccc4cccc(c34)C2=O)CC1)c1ccc(Cl)cc1,-94,87*,10,0.23,i
Cc1ccc(Cn2ncn3c(cc4ccccc43)c2=O)cc1,/,5,6,0.75,i
Cc1ccc(OCc2nc(-c3ccccn3)no2)c(Br)c1,11,-3,6,-0.63,i
O=C(CN(c1ccc(F)cc1)S(=O)(=O)c1ccc2c(c1)OCCO2)NCc1cccnc1,59,29,-4,-1.9,i
COC(=O)c1cc(NC(=O)Cc2ccc(OC)cc2)cc(C(=O)OC)c1,-14,9,2,0.66,i
O=C(CNC(=S)N(Cc1ccccc1Cl)C1CCCC1)NCCN1CCOCC1,-78,1,4,0.67,i
CCC1CCCCN1CCCn1c(=S)[nH]c2ccccc2c1=O (configuration not stated),43,97*,5,-0.32,i
Cc1ccc(/C=N/NC(=O)c2csc3c2CCCC3)cc1,/,-1,19,1.1,+
N#CC(C#N)=C(Nc1ccc(F)cc1)SCc1cccc(F)c1,38,38,53,0.09,i
O=C1C=CC2C(c3ccc4c(c3)OCO4)CC1N2Cc1ccccc1 (configuration not stated),-33,100*,9,-0.18,i
O=C(NCC1CCCO1)c1ccc2c(=O)n(-c3ccccc3)c(=S)[nH]c2c1 (configuration not stated),-67,-1,-6,0.05,i
Oc1ccc(/C=N/Nc2nc(N3CCCCCC3)nc(N3CCCCCC3)n2)c(O)c1,35,8,74*,-0.45,i
CC(=O)Nc1ccc(C(=O)Nc2nc(-c3cccnc3)cs2)cc1,/,14,-14,0.09,i
c1ccc2c(N3CCCCCC3)nc(-c3ccncc3)nc2c1,-26,87*,27,-0.8,i
COc1ccccc1N1CCN(C(=O)Cn2nc3n(C)c4ccccc4n3c(=O)c2=O)CC1,25,-5,-14,0.13,i
CC1CN(C)C(C)C/C1=N\Oc1ccc([N+](=O)[O-])cc1 (configuration not stated),14,16,13,-0.16,i

# Source: PubChem
